Measurements as given in publication PMC7862700, “An all-to-all approach to the identification of sequence-specific readers for epigenetic DNA modifications on cytosine”.

How the values were obtained:
Assay in all cases: DAPPL (digital affinity profiling via proximity ligation, sequencing); 10 mM Tris-HCl pH 7.5, 50 mM NaCl, 1 mM DTT, 4% glycerol, room temperature, 30 min; GST-TFs on glutathione beads, 16-mer random dsDNA library, 0.1% formaldehyde crosslink after washing; high values mean tight binding
FLI1 = target: T1, FLI1 (Homo sapiens, UniProt Q01543 1-452); settings: protein: recombinant; tags: N-terminal GST; dsDNA, one strand shown
T1 sequence: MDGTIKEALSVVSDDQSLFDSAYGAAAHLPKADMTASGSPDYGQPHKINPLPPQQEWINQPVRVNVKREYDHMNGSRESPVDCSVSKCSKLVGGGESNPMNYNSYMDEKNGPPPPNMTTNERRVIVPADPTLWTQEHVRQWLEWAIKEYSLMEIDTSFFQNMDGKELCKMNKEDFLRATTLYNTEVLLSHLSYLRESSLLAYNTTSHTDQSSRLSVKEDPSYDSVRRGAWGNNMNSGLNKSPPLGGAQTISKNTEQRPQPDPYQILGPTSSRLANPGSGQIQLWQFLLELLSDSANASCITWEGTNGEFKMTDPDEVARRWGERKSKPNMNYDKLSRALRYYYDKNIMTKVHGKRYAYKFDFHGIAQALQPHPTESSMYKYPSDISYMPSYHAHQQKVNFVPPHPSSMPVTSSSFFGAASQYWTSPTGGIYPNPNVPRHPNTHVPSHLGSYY
Outline: (§1)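 The binding signal reported is, for every hexamer, its read frequency for a factor over its read frequency for the tag-only sample. Reads came from pools of yeast-expressed, GST-fused human transcription factors on glutathione beads, barcoded with DNA and mixed with that sample, which were incubated with 200 nmole of a random double-stranded 16-mer DNA library in Tris/NaCl/DTT/glycerol buffer at room temperature for 30 min. After washing, the pools were crosslinked with 0.1% formaldehyde, proximity-ligated with BsaI/T4 ligase for 1 h at 37 °C, PCR-amplified and sequenced on an Illumina NextSeq500.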

ELK1 = target: T2, ELK1 (Homo sapiens, UniProt P19419 1-428); settings: protein: recombinant; tags: N-terminal GST; dsDNA, one strand shown
T2 sequence: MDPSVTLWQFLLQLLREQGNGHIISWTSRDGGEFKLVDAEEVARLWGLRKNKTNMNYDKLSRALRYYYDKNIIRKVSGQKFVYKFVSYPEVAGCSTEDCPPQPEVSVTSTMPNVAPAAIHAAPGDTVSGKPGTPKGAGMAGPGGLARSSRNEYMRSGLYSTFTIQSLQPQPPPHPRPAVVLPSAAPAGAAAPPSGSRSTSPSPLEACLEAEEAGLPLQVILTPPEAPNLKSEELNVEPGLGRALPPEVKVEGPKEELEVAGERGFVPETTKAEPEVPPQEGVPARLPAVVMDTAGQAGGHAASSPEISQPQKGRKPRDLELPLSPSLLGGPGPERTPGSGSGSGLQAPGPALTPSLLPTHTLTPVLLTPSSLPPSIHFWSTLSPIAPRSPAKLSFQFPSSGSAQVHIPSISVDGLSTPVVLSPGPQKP
Outline: as §1

GABPA = target: T3, GABPA (Homo sapiens, UniProt Q06546 1-454); settings: protein: recombinant; tags: N-terminal GST; dsDNA, one strand shown
T3 sequence: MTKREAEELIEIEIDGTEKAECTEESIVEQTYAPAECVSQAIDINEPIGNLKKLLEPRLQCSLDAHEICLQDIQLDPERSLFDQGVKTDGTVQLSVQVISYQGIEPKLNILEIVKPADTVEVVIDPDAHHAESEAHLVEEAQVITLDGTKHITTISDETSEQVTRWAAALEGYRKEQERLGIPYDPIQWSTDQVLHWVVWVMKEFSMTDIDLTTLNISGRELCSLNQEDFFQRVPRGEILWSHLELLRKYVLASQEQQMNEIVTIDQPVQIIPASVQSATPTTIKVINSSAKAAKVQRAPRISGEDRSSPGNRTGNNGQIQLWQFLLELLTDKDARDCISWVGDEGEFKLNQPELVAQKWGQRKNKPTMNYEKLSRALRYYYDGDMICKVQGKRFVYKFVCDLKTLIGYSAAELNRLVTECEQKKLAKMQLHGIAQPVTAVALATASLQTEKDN
Outline: as §1

ERG = target: T4, ERG (Homo sapiens, UniProt P11308 1-479); settings: protein: recombinant; tags: N-terminal GST; dsDNA, one strand shown
T4 sequence: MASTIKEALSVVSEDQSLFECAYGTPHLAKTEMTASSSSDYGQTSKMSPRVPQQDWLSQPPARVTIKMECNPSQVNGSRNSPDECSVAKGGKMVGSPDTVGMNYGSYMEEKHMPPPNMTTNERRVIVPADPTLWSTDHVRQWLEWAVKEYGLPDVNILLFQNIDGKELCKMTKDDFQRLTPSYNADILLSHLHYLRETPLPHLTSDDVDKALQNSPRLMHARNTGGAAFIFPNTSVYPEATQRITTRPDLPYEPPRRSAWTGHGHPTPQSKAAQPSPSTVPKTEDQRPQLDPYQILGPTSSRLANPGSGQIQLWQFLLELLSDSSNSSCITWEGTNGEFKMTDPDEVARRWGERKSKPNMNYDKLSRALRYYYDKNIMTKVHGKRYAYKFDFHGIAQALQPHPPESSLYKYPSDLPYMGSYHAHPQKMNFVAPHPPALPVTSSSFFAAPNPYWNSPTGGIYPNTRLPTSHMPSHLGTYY
Outline: as §1

ELF1 = ELF1 (Homo sapiens, UniProt P32519 1-619); settings: protein: recombinant; tags: N-terminal GST; dsDNA, one strand shown
Outline: as §1

SPI1 = SPI1 (Homo sapiens, UniProt P17947 1-270); settings: protein: recombinant; tags: N-terminal GST; dsDNA, one strand shown
Outline: as §1

ELK3 = target: T5, ELK3 (Homo sapiens, UniProt P41970 1-407); settings: protein: recombinant; tags: N-terminal GST; dsDNA, one strand shown
T5 sequence: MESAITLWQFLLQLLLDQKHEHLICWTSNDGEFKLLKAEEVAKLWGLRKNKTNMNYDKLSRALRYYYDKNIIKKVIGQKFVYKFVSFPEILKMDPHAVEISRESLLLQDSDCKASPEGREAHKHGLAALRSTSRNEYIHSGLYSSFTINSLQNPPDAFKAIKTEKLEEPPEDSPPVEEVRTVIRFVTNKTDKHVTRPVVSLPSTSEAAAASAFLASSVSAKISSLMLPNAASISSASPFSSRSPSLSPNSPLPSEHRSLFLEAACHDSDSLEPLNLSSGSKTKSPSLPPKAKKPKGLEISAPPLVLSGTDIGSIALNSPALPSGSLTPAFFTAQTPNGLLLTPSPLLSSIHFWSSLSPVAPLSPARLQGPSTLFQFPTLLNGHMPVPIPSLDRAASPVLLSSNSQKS
Outline: as §1

FEV = target: T6, FEV (Homo sapiens, UniProt Q99581 1-238); settings: protein: recombinant; tags: N-terminal GST; dsDNA, one strand shown
T6 sequence: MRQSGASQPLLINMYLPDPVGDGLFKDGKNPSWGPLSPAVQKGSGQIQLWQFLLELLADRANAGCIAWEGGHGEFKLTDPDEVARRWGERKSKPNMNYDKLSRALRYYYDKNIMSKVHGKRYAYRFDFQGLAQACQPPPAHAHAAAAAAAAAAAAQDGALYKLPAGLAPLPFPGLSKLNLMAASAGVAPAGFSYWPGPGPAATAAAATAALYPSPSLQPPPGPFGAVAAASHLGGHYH
Outline: as §1

ETV5 = ETV5 (Homo sapiens, UniProt P41161 1-510); settings: protein: recombinant; tags: N-terminal GST; dsDNA, one strand shown
Outline: as §1

HSF1 = HSF1 (Homo sapiens, UniProt Q00613 1-529); settings: protein: recombinant; tags: N-terminal GST; chain copies: 3; dsDNA, one strand shown
Outline: as §1

ELF4 = ELF4 (Homo sapiens, UniProt Q99607 1-663); settings: protein: recombinant; tags: N-terminal GST; dsDNA, one strand shown
Outline: as §1

ELK4 = target: T7, ELK4 (Homo sapiens, UniProt P28324-2 1-405); settings: protein: recombinant; tags: N-terminal GST; dsDNA, one strand shown
T7 sequence: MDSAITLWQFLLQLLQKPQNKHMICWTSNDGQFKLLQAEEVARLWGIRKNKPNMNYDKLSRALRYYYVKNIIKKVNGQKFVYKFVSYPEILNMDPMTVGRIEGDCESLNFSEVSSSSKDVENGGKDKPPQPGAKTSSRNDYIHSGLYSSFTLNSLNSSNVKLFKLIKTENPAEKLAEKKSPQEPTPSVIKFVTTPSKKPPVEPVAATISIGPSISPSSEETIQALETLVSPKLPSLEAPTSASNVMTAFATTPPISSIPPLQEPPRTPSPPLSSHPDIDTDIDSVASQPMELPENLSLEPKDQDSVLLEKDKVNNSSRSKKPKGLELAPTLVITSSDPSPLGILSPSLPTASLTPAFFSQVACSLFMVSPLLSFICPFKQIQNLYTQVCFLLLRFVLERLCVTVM
Outline: as §1

ETV2 = target: T8, ETV2 (Homo sapiens, UniProt O00321 1-342); settings: protein: recombinant; tags: N-terminal GST; dsDNA, one strand shown
T8 sequence: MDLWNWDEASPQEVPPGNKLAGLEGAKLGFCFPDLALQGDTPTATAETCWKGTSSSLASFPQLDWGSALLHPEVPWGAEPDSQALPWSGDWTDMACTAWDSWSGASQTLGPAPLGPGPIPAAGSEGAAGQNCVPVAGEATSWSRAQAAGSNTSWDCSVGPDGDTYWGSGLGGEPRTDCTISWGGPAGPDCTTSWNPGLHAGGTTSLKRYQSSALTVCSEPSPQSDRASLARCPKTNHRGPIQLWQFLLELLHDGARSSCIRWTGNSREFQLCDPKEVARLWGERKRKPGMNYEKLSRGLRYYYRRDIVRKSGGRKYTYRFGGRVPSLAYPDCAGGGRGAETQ
Outline: as §1

ELF3 = target: T9, ELF3 (Homo sapiens, UniProt P78545 1-371); settings: protein: recombinant; tags: N-terminal GST; dsDNA, one strand shown
T9 sequence: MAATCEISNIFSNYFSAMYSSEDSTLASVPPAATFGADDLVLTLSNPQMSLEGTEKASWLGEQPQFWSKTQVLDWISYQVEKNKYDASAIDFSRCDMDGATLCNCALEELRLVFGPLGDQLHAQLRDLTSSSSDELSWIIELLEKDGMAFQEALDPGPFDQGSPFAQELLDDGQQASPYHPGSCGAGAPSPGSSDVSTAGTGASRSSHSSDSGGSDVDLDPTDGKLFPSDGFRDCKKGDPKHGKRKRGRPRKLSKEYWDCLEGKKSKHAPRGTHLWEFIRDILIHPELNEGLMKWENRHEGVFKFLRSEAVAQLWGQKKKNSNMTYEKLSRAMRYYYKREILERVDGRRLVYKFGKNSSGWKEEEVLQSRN
Outline: as §1

ETV1 = ETV1 (Homo sapiens, UniProt P50549 1-477); settings: protein: recombinant; tags: N-terminal GST; dsDNA, one strand shown
Outline: as §1

SPIB = SPIB (Homo sapiens, UniProt Q01892 1-262); settings: protein: recombinant; tags: N-terminal GST; dsDNA, one strand shown
Outline: as §1

CRX = CRX (Homo sapiens, UniProt O43186 1-299); settings: protein: recombinant; tags: N-terminal GST; dsDNA, one strand shown
Outline: as §1

Sequence of HSF1 (Q00613 whole entry): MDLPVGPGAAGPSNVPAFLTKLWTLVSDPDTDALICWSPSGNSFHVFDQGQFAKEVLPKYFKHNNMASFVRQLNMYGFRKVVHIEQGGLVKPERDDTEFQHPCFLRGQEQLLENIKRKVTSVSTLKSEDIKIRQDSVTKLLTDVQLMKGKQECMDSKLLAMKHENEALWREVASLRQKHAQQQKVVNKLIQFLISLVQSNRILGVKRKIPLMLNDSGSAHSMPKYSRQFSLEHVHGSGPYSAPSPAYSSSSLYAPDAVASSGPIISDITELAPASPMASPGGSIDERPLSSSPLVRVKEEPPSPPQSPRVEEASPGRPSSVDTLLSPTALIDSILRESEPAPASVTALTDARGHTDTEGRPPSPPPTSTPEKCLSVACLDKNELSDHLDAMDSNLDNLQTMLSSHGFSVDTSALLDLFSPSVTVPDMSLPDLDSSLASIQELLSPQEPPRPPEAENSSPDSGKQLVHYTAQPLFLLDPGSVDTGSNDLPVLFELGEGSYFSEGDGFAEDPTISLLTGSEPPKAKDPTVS
Sequence of ELF4 (Q99607 whole entry): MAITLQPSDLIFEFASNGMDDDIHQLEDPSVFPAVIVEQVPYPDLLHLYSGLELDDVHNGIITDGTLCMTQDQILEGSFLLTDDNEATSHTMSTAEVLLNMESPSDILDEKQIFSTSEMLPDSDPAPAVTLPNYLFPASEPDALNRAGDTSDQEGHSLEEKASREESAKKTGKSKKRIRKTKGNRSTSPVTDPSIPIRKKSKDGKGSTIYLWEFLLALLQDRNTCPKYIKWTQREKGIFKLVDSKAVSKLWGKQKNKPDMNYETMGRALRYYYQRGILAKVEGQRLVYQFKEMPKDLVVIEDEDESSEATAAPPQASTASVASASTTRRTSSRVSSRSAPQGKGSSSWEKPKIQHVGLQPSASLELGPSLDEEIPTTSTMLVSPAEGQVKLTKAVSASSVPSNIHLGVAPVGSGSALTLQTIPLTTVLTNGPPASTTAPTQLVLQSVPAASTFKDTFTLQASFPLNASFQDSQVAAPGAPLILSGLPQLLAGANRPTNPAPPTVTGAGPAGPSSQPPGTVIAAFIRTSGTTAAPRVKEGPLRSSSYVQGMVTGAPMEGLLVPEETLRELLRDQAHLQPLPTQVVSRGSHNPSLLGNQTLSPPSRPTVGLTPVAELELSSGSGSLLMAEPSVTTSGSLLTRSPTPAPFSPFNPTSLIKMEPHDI
Sequence of ETV5 (P41161 whole entry): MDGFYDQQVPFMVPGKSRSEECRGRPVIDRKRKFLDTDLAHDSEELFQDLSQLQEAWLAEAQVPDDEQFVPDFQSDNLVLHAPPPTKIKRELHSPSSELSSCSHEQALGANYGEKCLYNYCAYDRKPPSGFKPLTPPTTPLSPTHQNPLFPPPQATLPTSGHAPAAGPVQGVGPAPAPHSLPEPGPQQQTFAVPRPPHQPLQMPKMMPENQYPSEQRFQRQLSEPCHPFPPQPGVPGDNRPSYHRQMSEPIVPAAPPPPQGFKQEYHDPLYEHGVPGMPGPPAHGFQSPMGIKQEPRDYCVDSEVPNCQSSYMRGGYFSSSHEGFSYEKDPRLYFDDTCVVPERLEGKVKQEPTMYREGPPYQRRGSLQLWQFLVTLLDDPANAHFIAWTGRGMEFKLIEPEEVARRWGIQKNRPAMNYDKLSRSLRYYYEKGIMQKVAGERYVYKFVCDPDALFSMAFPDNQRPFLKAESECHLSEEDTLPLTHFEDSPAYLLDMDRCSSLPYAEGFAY
Sequence of ETV1 (P50549 whole entry): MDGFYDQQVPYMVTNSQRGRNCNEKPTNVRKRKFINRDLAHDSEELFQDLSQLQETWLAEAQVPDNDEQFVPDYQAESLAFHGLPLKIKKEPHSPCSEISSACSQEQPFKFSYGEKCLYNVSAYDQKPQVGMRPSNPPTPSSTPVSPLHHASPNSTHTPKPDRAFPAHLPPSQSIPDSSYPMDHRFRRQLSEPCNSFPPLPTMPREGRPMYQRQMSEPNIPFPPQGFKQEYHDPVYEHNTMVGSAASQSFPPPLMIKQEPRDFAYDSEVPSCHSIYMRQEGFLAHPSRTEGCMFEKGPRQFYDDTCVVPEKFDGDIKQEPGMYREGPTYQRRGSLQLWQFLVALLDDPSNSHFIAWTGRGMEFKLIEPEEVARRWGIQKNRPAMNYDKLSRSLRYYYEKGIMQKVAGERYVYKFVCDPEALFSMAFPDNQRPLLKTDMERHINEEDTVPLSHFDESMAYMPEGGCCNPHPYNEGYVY
Sequence of CRX (O43186 whole entry): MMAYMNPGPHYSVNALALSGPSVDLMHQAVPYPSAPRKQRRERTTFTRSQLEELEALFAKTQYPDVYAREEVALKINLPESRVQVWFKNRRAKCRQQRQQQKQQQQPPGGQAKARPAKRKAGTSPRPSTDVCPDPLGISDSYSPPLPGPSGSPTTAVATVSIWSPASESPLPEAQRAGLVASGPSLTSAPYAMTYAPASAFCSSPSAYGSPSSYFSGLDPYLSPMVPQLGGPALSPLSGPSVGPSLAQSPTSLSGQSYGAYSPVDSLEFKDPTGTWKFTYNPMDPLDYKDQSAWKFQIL
Sequence of ELF1 (P32519 whole entry): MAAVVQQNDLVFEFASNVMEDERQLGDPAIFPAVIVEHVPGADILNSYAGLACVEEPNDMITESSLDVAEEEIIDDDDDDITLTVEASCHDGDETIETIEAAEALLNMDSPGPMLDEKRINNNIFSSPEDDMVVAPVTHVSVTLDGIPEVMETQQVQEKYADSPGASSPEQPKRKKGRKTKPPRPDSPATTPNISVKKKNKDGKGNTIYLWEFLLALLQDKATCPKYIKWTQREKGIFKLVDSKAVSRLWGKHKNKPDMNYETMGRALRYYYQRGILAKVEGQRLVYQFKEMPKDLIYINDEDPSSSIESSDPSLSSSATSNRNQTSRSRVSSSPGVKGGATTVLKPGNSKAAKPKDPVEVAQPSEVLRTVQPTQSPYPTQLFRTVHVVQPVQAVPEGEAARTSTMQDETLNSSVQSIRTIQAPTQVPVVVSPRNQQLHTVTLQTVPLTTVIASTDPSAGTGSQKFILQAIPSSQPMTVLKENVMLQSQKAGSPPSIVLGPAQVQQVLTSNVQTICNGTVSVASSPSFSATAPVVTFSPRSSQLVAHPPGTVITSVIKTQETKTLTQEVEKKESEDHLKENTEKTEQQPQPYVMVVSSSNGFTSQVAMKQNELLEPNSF
Sequence of SPIB (Q01892 whole entry): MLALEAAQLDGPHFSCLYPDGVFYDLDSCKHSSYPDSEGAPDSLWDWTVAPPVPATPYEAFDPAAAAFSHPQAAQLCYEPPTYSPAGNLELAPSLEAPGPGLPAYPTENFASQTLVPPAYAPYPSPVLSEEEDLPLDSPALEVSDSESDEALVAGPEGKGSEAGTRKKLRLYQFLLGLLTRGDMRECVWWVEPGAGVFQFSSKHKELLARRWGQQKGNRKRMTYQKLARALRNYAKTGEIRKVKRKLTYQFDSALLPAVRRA

Sequence: AGACCT
- binding signal (FLI1): 1.01 fold enrichment (6-mer frequency, TF over GST control)
- binding signal (ELK1): 1.04 fold enrichment (6-mer frequency, TF over GST control)
- binding signal (GABPA): 1.02 fold enrichment (6-mer frequency, TF over GST control)
- binding signal (ERG): 1 fold enrichment (6-mer frequency, TF over GST control)
- binding signal (ELF1): 1.05 fold enrichment (6-mer frequency, TF over GST control)
- binding signal (SPI1): 1.06 fold enrichment (6-mer frequency, TF over GST control)
- binding signal (ELK3): 1.01 fold enrichment (6-mer frequency, TF over GST control)
- binding signal (FEV): 1.04 fold enrichment (6-mer frequency, TF over GST control)
- binding signal (ETV5): 1.04 fold enrichment (6-mer frequency, TF over GST control)
- binding signal (HSF1): 1.02 fold enrichment (6-mer frequency, TF over GST control)
- binding signal (ELF4): 1.12 fold enrichment (6-mer frequency, TF over GST control)
- binding signal (ELK4): 1.07 fold enrichment (6-mer frequency, TF over GST control)
- binding signal (ETV2): 1.2 fold enrichment (6-mer frequency, TF over GST control)
- binding signal (ELF3): 1.08 fold enrichment (6-mer frequency, TF over GST control)
- binding signal (ETV1): 1.04 fold enrichment (6-mer frequency, TF over GST control)

Sequence: CATAAA
- binding signal (FLI1): 1 fold enrichment (6-mer frequency, TF over GST control)
- binding signal (SPIB): 1.01 fold enrichment (6-mer frequency, TF over GST control)
- binding signal (FEV): 1 fold enrichment (6-mer frequency, TF over GST control)
- binding signal (ETV5): 1.03 fold enrichment (6-mer frequency, TF over GST control)
- binding signal (HSF1): 1.07 fold enrichment (6-mer frequency, TF over GST control)
- binding signal (ELF4): 1.06 fold enrichment (6-mer frequency, TF over GST control)
- binding signal (ELF3): 1.08 fold enrichment (6-mer frequency, TF over GST control)
- binding signal (CRX): 1.11 fold enrichment (6-mer frequency, TF over GST control)
- binding signal (ETV1): 1.03 fold enrichment (6-mer frequency, TF over GST control)
